The campaign covered roughly 310,000 compounds. About 410 (0.13%) were called active. Roughly 2% stayed inconclusive and do not appear here. No rule for the calls is given here. A selection follows. Entries with a potency or affinity are not part of this list.

This assay is described as follows: RSV antiviral activity via CPE protection, HEp-2 cells, primary 10 µM value included (AID 2391). Particulars: RSV-induced CPE inhibition, at 10 µM, hits give high values.
Take `O=C1CS/C(=N/N=C\c2ccn[nH]2)N1`: the CPE inhibition was 6.91% (inactive).
On to `Cc1c(C(=O)O)cccc1-c1ccc(/C=N/n2cnnc2)o1`, for which the CPE inhibition was 0.79% (inactive).
In the case of `COc1ccc(C(=O)OCC(=O)N(C)C2CCS(=O)(=O)C2)cc1Br` (centres undefined), the CPE inhibition was 1.57% (inactive).
Regarding `CCOC(=O)c1c(CC(C)C)csc1NC(=O)COC(=O)c1cc(OC)c(OC)cc1[N+](=O)[O-]`, the CPE inhibition is 3.28% (inactive).
As to `Cc1cc(C(=O)O[C@H]2[C@H](Cc3ccccc3)NS(=O)(=O)[C@H]3C[C@@H]4C=C[C@]23O4)ccc1[N+](=O)[O-]`, the CPE inhibition is 1.3% (inactive).
The figure for `C[C@@H]1NS(=O)(=O)[C@H]2C[C@@H]3C=C[C@]2(O3)[C@H]1OC(=O)Nc1ccc(C(F)(F)F)cc1[N+](=O)[O-]` is 0.31% (inactive).
The value for `CCN(Cc1ccccc1)C(=O)Cc1c[nH]c2ccccc12` was 4.41% (inactive); that for `Cc1ccc(-c2ccc(/C=N/NC(=S)Nc3ccccc3)o2)cc1[N+](=O)[O-]` was 17.4% (inactive).
As to `O=[N+]([O-])c1ccc(-c2ccc(/C=N/O)o2)cc1`, the CPE inhibition is 11.6% (inactive).
The figure for `CC(=O)Nc1ccc(NC(=O)CSc2ccc(-c3ccc4c(c3)OCO4)nn2)cc1` is 3.37% (inactive).
Regarding `CCOC(=O)C1CCCN(c2c(Nc3ccc(C)c(C)c3)c(=O)c2=O)C1` (centres undefined), the CPE inhibition was 1% (inactive).
The figure for `COc1cccc(OCCCN2CCN(S(=O)(=O)c3ccc(NC(C)=O)cc3)CC2)c1` is 3.71% (inactive); for `CCc1c(C(=O)Nc2cc(C)cc(C)c2)[nH]c(C)c1C(C)=O` it is 2.64% (inactive); for `COc1ccc(C(CNC(=O)COc2ccccc2)N2CCCCC2)cc1` (centres undefined) it is 0.71% (inactive).
Consider `COc1ccc(C(CNC(=O)Cc2ccccc2)N2CCCCC2)cc1` (centres undefined), for which the CPE inhibition was -0.35% (inactive).
The value for `NC(=O)c1ccsc1NC(=O)COC(=O)c1nc(Cl)ccc1Cl` was -1.24% (inactive); that for `c1ccc(N2CCN(c3nc4ccccc4[nH]3)CC2)nc1` was -2.6% (inactive); that for `c1ccc2[nH]c(CN3CCCCCC3)nc2c1` was 0.95% (inactive).
The figure for `Oc1ccc(N2CCN(Cc3nc4ccccc4[nH]3)CC2)cc1` is 13.2% (inactive).
The value for `COc1ccccc1N1CCN(Cc2nc3ccccc3[nH]2)CC1` was 1.74% (inactive); that for `COC(CNS(=O)(=O)c1cccc2nonc12)OC` was 3.28% (inactive).
Regarding `CCN(CC(=O)Nc1c(F)cccc1F)C(=O)c1ccc(N2CCCCC2)c([N+](=O)[O-])c1`, the CPE inhibition was 5.38% (inactive).
With `Cc1csc(NC(=O)c2ccc[nH]c2=O)n1`, the CPE inhibition was 0.61% (inactive).
Turning to `COc1ccc(OCCOC(=O)C(C)NS(=O)(=O)c2ccc(NC(C)=O)cc2)cc1` (centres undefined), the CPE inhibition was 0.13% (inactive).
Take `CCOC(=O)N1CCN(CC(=O)Nc2nc3ccc(OC)cc3s2)CC1`: the CPE inhibition is 10.2% (inactive).
As for `O=c1c2ccccc2nc(SCc2ccc([N+](=O)[O-])cc2)n1CCCO`, the CPE inhibition was 4.2% (inactive).
For the compound `CCC(Sc1nc2ccccc2c2nc3ccccc3n12)C(=O)NCc1ccco1` (centres undefined), the CPE inhibition is -0.18% (inactive).
As for `Cn1c(SCC#N)nc2ccccc2c1=O`, the CPE inhibition was 2.04% (inactive).
In the case of `O=C(CSc1nc2ccccc2n1CC(=O)NCc1ccccc1)NCc1ccco1`, the CPE inhibition is -0.09% (inactive).
The value for `CCn1c(SCC#N)nc2ccccc2c1=O` was 1.07% (inactive); that for `Cc1cccc(C(=O)O/N=C/c2c(N3CCOCC3)n(C)c3ccccc23)c1` was -0.89% (inactive); that for `COC(=O)Cc1c(C)c2ccc(OC3CCCCC3=O)cc2oc1=O` (centres undefined) was 6.9% (inactive).
As to `CN(C)c1ccc(NC(=O)CSc2nc(C3CC3)nc3ccccc23)cc1`, the CPE inhibition is 3.13% (inactive).
Turning to `CCC(C)NC(=O)c1nc2c(nnn2Cc2ccccc2Cl)c(=O)[nH]1` (centres undefined), the CPE inhibition was 1.33% (inactive).
`CC1C2C(C)N(C)C(=O)N(C)C2N(C)C(=O)N1C` (centres undefined): the CPE inhibition was 2.07% (inactive).
With `CCOc1ccc2nc(NS(=O)(=O)c3cccs3)sc2c1`, the CPE inhibition is 1.43% (inactive).
As for `CC1(C(=O)Nc2nc3ccccc3s2)CC1(Br)Br` (centres undefined), the CPE inhibition is 9.49% (inactive).
`CCCC(=O)Nc1nc2ccc(OCC)cc2s1`: the CPE inhibition is 2.67% (inactive).
Consider `CCOc1ccc2nc(NC(=O)C(NS(=O)(=O)c3cccs3)C(C)C)sc2c1` (centres undefined), for which the CPE inhibition is 19.6% (inactive).
For `C/C(=N/NS(C)(=O)=O)c1ccc2ccccc2c1`, the CPE inhibition was -0.76% (inactive).
For the compound `CC(C)C(=O)Nc1cccc(-c2cnc3ccccc3n2)c1`, the CPE inhibition was -1.56% (inactive).
Take `O=C(NNC(=O)C1CC1c1ccccc1)Nc1ccccc1` (centres undefined): the CPE inhibition is 1.51% (inactive).
`Cc1cc(N2CCN(c3ccccc3Cl)CC2)n2cc(-c3ccccc3)nc2n1`: the CPE inhibition was 5.23% (inactive).
`Cc1cc(N2CCOCC2)n2cc(-c3ccccc3)nc2n1`: the CPE inhibition was 1.5% (inactive).
Consider `CCCC(=O)N/C(N)=N/c1nc(C)c2ccccc2n1`, for which the CPE inhibition was 0.78% (inactive).
Turning to `N#CCCn1cc(CNC2CCC(O)CC2)c2ccccc21` (centres undefined), the CPE inhibition was 2.18% (inactive).
Take `Cn1nc(SCC(=O)O)sc1=S`: the CPE inhibition is -0.46% (inactive).
As for `Cc1ccc2cc(CN(CC3CCCO3)C(=S)NCc3ccco3)c(=O)[nH]c2c1` (centres undefined), the CPE inhibition was 1.42% (inactive).
For the compound `Cc1ccc2cc(CN(Cc3ccco3)C(=S)NCC3CCCO3)c(=O)[nH]c2c1C` (centres undefined), the CPE inhibition is 2% (inactive).
With `COc1ccc(C(=O)COC(=O)CCn2nnc(-c3cccs3)n2)cc1`, the CPE inhibition is 1.36% (inactive).
As to `NC(=O)C1CCN(c2ccc(C(F)(F)F)cc2[N+](=O)[O-])CC1`, the CPE inhibition is 16.8% (inactive).
For the compound `O=[N+]([O-])c1cc(C(F)(F)F)ccc1N1CCCC(O)C1` (centres undefined), the CPE inhibition was 9.15% (inactive).
With `COCC1CCN(C(=O)C2CCC(=O)N(Cc3cccc(F)c3)C2)CC1` (centres undefined), the CPE inhibition was 2.17% (inactive).
Regarding `c1cncc(-c2nn3c(Cn4cnc5ccccc54)nnc3s2)c1`, the CPE inhibition was 15.6% (inactive).
Regarding `c1ccc(Cc2nn3c(Cn4cnc5ccccc54)nnc3s2)cc1`, the CPE inhibition was 5.56% (inactive).
The figure for `c1ccc2c(c1)nnn2Cc1nnc2sc(-c3ccncc3)nn12` is 1.65% (inactive); for `c1ccc2c(c1)ncn2Cc1nnc2sc(-c3ccncc3)nn12` it is -0.84% (inactive); for `Clc1cccc(-c2nn3c(Cn4cnc5ccccc54)nnc3s2)c1` it is 34% (inactive).
Regarding `c1csc(-c2nn3c(Cn4nnc5ccccc54)nnc3s2)c1`, the CPE inhibition is 26.6% (inactive).
The figure for `Cc1ccc[n+](C(C)C(=O)Nc2ccc(C)c([N+](=O)[O-])c2)c1` (centres undefined) is 0.22% (inactive); for `COc1cccc(NC(=O)CNc2cc(S(=O)(=O)N3CCOCC3)ccc2N2CCCC2)c1` it is -0.7% (inactive); for `CC(C)(C)CC(=O)NC(=S)NCc1ccccc1` it is 5.07% (inactive).
For `CC(C)(C)C(=O)NC(=S)NCCc1ccccc1`, the CPE inhibition was 2.62% (inactive).
In the case of `COc1ccc(/C(C)=N/OCC(=O)N=Nc2c(O)[nH]c3ccc(Br)cc23)cc1`, the CPE inhibition was 4.9% (inactive).
Turning to `O=C(Nc1ccc(F)cc1F)C1CC(=O)N(Cc2ccccc2)C1` (centres undefined), the CPE inhibition is 0.74% (inactive).
Turning to `CCc1c(C)nc2ncnn2c1N1CCC(C(=O)NCc2cccs2)CC1`, the CPE inhibition is 11% (inactive).
Consider `O=C(NC(=S)NNC(=O)c1ccccc1O)c1cccc([N+](=O)[O-])c1`, for which the CPE inhibition is 16.2% (inactive).
The figure for `C=CCN1CC(c2nc3ccccc3n2CCOc2ccccc2)CC1=O` (centres undefined) is 0.6% (inactive); for `CCn1c(C2CC(=O)N(Cc3ccccc3)C2)nc2ccccc21` (centres undefined) it is 1.99% (inactive); for `Cn1c(SCC(=O)NC2CCCC2)nnc1-c1ccncc1` it is 0.88% (inactive).
With `COc1ccc(C(=O)Nc2cccc(C(=O)N3CCCCC3)c2)cc1`, the CPE inhibition was 3.16% (inactive).
Regarding `Cc1ccccc1Nc1nc(N)nc(COC(=O)c2cccn2C)n1`, the CPE inhibition is 4.72% (inactive).
`CCc1ccccc1Nc1nc(N)nc(COC(=O)c2c(C)noc2C)n1`: the CPE inhibition was 3.24% (inactive).
The figure for `Cc1nn(-c2ccccn2)c(C)c1Oc1ccccc1O` is 0.08% (inactive); for `Cc1cc(C)nc(-n2nc(C)c(Oc3ccccc3O)c2C)n1` it is 1.29% (inactive); for `CCC(=O)c1ccc(OCC(=O)N(C)CC(=O)Nc2cccc(F)c2)cc1` it is -0.9% (inactive).
Turning to `CC(=O)Nc1ccc2c3c(cccc13)CC2`, the CPE inhibition is 3.08% (inactive).
On to `Cc1cccc(NC(=O)[C@H](Cc2c[nH]c3ccccc23)NC(=O)[C@@H]2Cc3ccccc3CN2)c1`, for which the CPE inhibition was 3.9% (inactive).
Take `COc1ccc(NC(=O)[C@H](Cc2c[nH]c3ccccc23)NC(=O)[C@@H]2Cc3ccccc3CN2)cc1`: the CPE inhibition is 1.35% (inactive).
With `Cc1cc(N2CCOCC2)nc2ccc(NC(=O)CCC(=O)N3CCN(c4ccccc4F)CC3)cc12`, the CPE inhibition is 13.8% (inactive).
The figure for `CC(NC(=O)COc1ccc(Br)cc1)C(=O)O` (centres undefined) is 0.8% (inactive); for `O=C1N=C(N2CCOCC2)S/C1=C\c1ccc(OS(=O)(=O)c2ccccc2)cc1` it is 0.11% (inactive); for `CN1CCN(C2=NC(=O)/C(=C/c3ccccc3OS(=O)(=O)c3ccccc3)S2)CC1` it is 1.12% (inactive).
Consider `CC(=O)N1c2ccccc2N(Cc2ccc(C)cc2C)C(=O)C1(C)C`, for which the CPE inhibition was 5.65% (inactive).
On to `Cc1cc(C)nc(NC(=O)c2c(F)c(F)c(F)c(C(=O)Nc3cc(C)cc(C)n3)c2F)c1`, for which the CPE inhibition is -2.23% (inactive).
Consider `CCn1cc(C(=O)NCc2ccco2)c(=O)c2cc(F)c(N3CCN(C(=O)c4ccco4)CC3)cc21`, for which the CPE inhibition was 0.76% (inactive).
For `CCn1cc(C(=O)NCc2ccncc2)c(=O)c2cc(F)c(N3CCN(C(=O)c4ccco4)CC3)cc21`, the CPE inhibition was 4.28% (inactive).
`CCn1cc(C(=O)O)c(=O)c2cc(F)c(N3CCN(C(=S)NC(=O)c4ccccc4)CC3)cc21`: the CPE inhibition is -1.03% (inactive).
Turning to `CCC(=O)N1CCN(c2cc3c(cc2F)c(=O)c(C(=O)O)cn3CC)CC1`, the CPE inhibition is 0.7% (inactive).
For the compound `COc1ccccc1C1CCCN1Cc1nc(-c2cc3c(cc2Cl)OCO3)oc1C` (centres undefined), the CPE inhibition was 1.45% (inactive).
The figure for `CCOc1ccccc1-c1nc(CN2CCCC2c2nccs2)c(C)o1` (centres undefined) is 5.15% (inactive); for `COCc1ccc(CN2CCCC(CO)(Cc3ccccc3C)C2)o1` (centres undefined) it is -0.94% (inactive); for `CCOC(=O)c1cnc(Cc2ccccc2)[nH]c1=O` it is 1.25% (inactive).
The figure for `N#Cc1nc(COc2ccccc2Cl)oc1N1CCCC1` is 40.5% (inactive).
